# Assay results taken from PubChem BioAssay (Tox21).
# Several values for one entry are separate records, joined by “and”; a condition that tells them apart may be missing. Identical values can stand only once. Activity calls are given as the source filed them. Entries that show only a call come without a potency. Calls come from the whole dose curve; as a rule, active = well fitted curve in the direction sought with a large enough effect in the repeat runs; inconclusive = weak or mixed curves; inactive = flat fitted curve, though single readings scatter.
# Experiment: qHTS assay to test for compound auto fluorescence at 460 nm (blue) in HEK293 cells (AID 720678)
# Conditions: blue autofluorescence 405/460 nm; series mostly up to 91.3 µM
# Description: National Center for Advancing Translational Sciences [NCATS]
# NIH Chemical Genomics Center [NCGC]
# U.S. Environmental Protection Agency [EPA]
# National Institutes of Environmental Health Sciences [NIEHS]
# National Toxicology Program [NTP]
# U.S. Food and Drug Administration [FDA]
# Compound auto fluorescence often interferes with screening of the compound library against various biological targets and signaling pathways. Some of these compounds may have fluorophoric properties. Such properties may interfere with the assay outputs resulting in false positives and/or negatives. To decrease such complications and ensure the compound activities are relevant in terms of biological response, the Tox21 10K compound library was screened for auto fluorescence.
# From the fluorophores used as reporter signals in our screening assays, the auto fluorescence equivalencies of compounds against three fluorophores have been evaluated: Triamterene, Fluorescein and Rose Bengal sodium for blue, green and red fluorescence, respectively. The fluorescence intensities were measured using Excitation/Emission wavelengths at 405/460nm, 485/535nm and 540/590nm for blue, green and red labels, respectively. This assay includes the blue fluorescence data.
# Tox21 Assay Protocol Summary:
# 2,000 HEK293 cells in 5 uL of culture medium containing 10% dialyzed FBS per well were dispensed into black wall/clear bottom 1536-well plates using a Multidrop Combi Dispenser (Thermo Scientific). The assay plates were incubated for 4-5 hr at 37C to allow cell attachment to the well bottom, followed by the transfer of 23 nL compound or DMSO vehicle by a pintool work station (Kalypsys, San Diego, CA). After the assay plates were incubated overnight at 37C and 5% CO2, fluorescence intensities in the assay plates were measured by an Envision (PerkinElmer, Shelton, CT) plate reader using three labels for measuring blue, green and red fluorescence at […] 460, 535 and 590nm respectively.
# Potency is the fitted concentration of half-maximal effect; tags give direction and shape of the fitted curve or compound fluorescence and quenching.
row,SMILES,Potency
1,O=c1[nH]cnc2c1ncn2[C@H]1CC[C@@H](CO)O1,inactive
2,CN1CCC[C@H]1c1cccnc1,inactive
3,Nc1ccc(S(N)(=O)=O)cc1,inactive
4,CN(C)C(=S)SC(=S)N(C)C,inactive
5,O=C1NS(=O)(=O)c2ccccc21,inactive
6,CN(C)CCOC(C)(c1ccccc1)c1ccccn1 (stereo not given),inactive
7,CCCCNC(=O)NS(=O)(=O)c1ccc(C)cc1,inactive
8,CCN(CC)C(=O)c1cccc(C)c1,inactive
9,Nc1ccc([N+](=O)[O-])cc1O,inactive
10,CCCCC(CC)C(=O)O (stereo not given),inactive
11,CN(C)CCOC(c1ccccc1)c1ccccc1,inactive
12,Cc1cc(=O)oc2cc(O)ccc12,11.2 µM [fluorescent] (active) and 39.8 µM [fluorescent] (active) and 35.5 µM [fluorescent] (active)
13,C=C1CC[C@H](O)C/C1=C\C=C1/CCC[C@]2(C)[C@@H]([C@H](C)CCCC(C)C)CC[C@@H]12,inactive
14,Cc1ccc(S(=O)(=O)O)cc1,inactive
15,CN(C)C(=O)Nc1ccc(Cl)c(Cl)c1,inactive
16,OC[C@H]1O[C@H](O[C@]2(CCl)O[C@H](CCl)[C@@H](O)[C@@H]2O)[C@H](O)[C@@H](O)[C@H]1Cl,inactive
17,COc1ccc2cc(S(=O)(=O)N[C@H](CC(=O)N[C@H](Cc3ccc(CN4[C@H](C)CCC[C@@H]4C)cc3)C(=O)N(C)C(C)C)c3ccc4c(c3)OCO4)ccc2c1,inactive
18,CCOC(N)=O,inactive
19,CC/C(=C(\c1ccccc1)c1ccc(OCCN(C)C)cc1)c1ccccc1,inactive
20,COc1ccc(OC(F)(F)F)cc1CN[C@H]1CCCN[C@H]1c1ccccc1,inactive

row,SMILES,Potency
1,NC(=O)c1cccnc1,inactive
2,O=CC(=O)c1ccccc1,inactive
3,CC(=O)CCC(=O)O,inactive
4,COc1ccc(CN(CCN(C)C)c2ccccn2)cc1,inactive
5,CN1CCc2cccc3c2[C@H]1Cc1ccc(O)c(O)c1-3,inactive
6,C=C(C)C(=O)OCC(C)O (stereo not given),inactive
7,COc1ccc2c(c1)c(CC(=O)O)c(C)n2C(=O)c1ccc(Cl)cc1,inactive
8,CS(=O)(=O)OCCCCOS(C)(=O)=O,inactive
9,CCCCCCCCCCCC[N+](C)(C)Cc1ccccc1,inactive
10,CC(O)(P(=O)(O)O)P(=O)(O)O,inactive
11,CC(C)c1c(C(=O)Nc2ccccc2)c(-c2ccccc2)c(-c2ccc(F)cc2)n1CC[C@@H](O)C[C@@H](O)CC(=O)O,inactive
12,O=C1O[C@H]([C@@H](O)CO)C(O)=C1O,inactive
13,CC(=O)Nc1c(I)c(NC(C)=O)c(I)c(C(=O)O)c1I,inactive
14,Cn1c(=O)c2c(ncn2C)n(C)c1=O,inactive
15,CN(N=O)C(=O)N[C@@H]1[C@@H](O)[C@H](O)[C@@H](CO)O[C@@H]1O,inactive
16,NC(=O)n1c(O)c(C(=O)c2cccs2)c2cc(Cl)ccc21,inactive
17,Cc1cc(C)nc(NS(=O)(=O)c2ccc(N)cc2)n1,inactive
18,CN[C@H]1CC[C@@H](c2ccc(Cl)c(Cl)c2)c2ccccc21,inactive
19,NC1CCCCC1,inactive
20,Cc1ncc([N+](=O)[O-])n1CCO,inactive
